Reference: PubChem BioAssay (NCATS)
Records with an inconclusive call do not appear. Values without a mark were called inactive. Activity calls are given as the source filed them. The call rests on the fitted dose curve; in most records, active means well fitted inhibition curve with a large enough effect; inconclusive means small, poorly fitted or top-dose-only effect; inactive means flat fitted curve, though single readings scatter.
On the % scale 0 is the no-effect control and ±100 the full control effect; potency means the concentration at half of the fitted maximal effect.

These molecules were tested on astro (assay: Drug repurposing screens with cells derived from glioblastoma tumor samples (AID 1345199; further: nearly all actives have a fitted effect of over 40% in size)). Conditions: viability, ATP luminescence, 48 h; series mostly up to 45.9 µM; activity, negative = cell killing: at the top concentration.
Outline: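 Four patient lines of CD133+ GBM neurospheres were screened at several concentrations; hits were retested in those lines plus three slower-growing GBM lines, using 48-hour treatment and ATP-based viability.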
With `O=c1[nH]c2ccccc2n1CCCN1CCC(n2c(=O)[nH]c3cc(Cl)ccc32)CC1` the “activity, negative = cell killing” value was -23.7%. For `NP(N)(=O)NC(=O)c1ccc(F)cc1`, the “activity, negative = cell killing” value was -4.55%. In the case of `C=C1CC[C@@]2(O)[C@H]3Cc4ccc(O)c5c4[C@@]2(CCN3CC2CC2)[C@H]1O5`, the “activity, negative = cell killing” value is reported as -8.13%. For `CC[N+](CC)(CC)CC`, the “activity, negative = cell killing” value was -17.1%. With `c1ccc(C2CC2)c(OCC2=NCCN2)c1` the “activity, negative = cell killing” value was -17.5%. For `NCCc1cc(O)c(O)cc1O`, the “activity, negative = cell killing” value was -25.3%. For `CC(C)=CC1C(C(=O)OCc2cccc(Oc3ccccc3)c2)C1(C)C` (centres undefined), the “activity, negative = cell killing” value was 3.78%. `Fc1ccc(C(OCCN2CCN(CCCc3ccccc3)CC2)c2ccc(F)cc2)cc1` was tested, and the Potency was 22.4 µM (active). With `Cc1ccc(S(=O)(=O)N[C@@H](CCCCN)C(=O)CCl)cc1` the “activity, negative = cell killing” value was -23.2%. In the case of `CCN(CC)CCN1C(=O)CN=C(c2ccccc2F)c2cc(Cl)ccc21`, the “activity, negative = cell killing” value is reported as -20.2%. For `O=P1(NCCCl)OCCCN1CCCl` (centres undefined), the “activity, negative = cell killing” value was -7.08% [at 21.2 µM]. For `Cc1ncc(CNC(=O)N(CCCl)N=O)c(N)n1`, the “activity, negative = cell killing” value was -6.66%. With `CC(=O)[C@H]1CC[C@H]2[C@@H]3CC[C@H]4C[C@H](O)CC[C@]4(C)[C@H]3C(=O)C[C@]12C` the “activity, negative = cell killing” value was 4.14%. With `CC(=O)Nc1cc([As](=O)(O)O)ccc1O` the “activity, negative = cell killing” value was -9.88%. In the case of `CC(C)=CCOc1c2occc2cc2ccc(=O)oc12`, the “activity, negative = cell killing” value is reported as -20.5%. `CC(C)NCC(O)c1ccccc1Cl` (centres undefined) was tested, and the “activity, negative = cell killing” value was -13.8%. With `CN1CCN(C(=O)O[C@H]2c3nccnc3C(=O)N2c2ccc(Cl)cn2)CC1` the “activity, negative = cell killing” value was -7.01%. With `Cc1cccc(C)c1NC(=O)CN1CCCC1=O` the “activity, negative = cell killing” value was -3.36%. For `COc1ccc(C(=O)c2c(C)n(CCN3CCOCC3)c3ccccc23)cc1`, the “activity, negative = cell killing” value was -12.7%. `CN(C)[C@@H]1C(=O)C(C(N)=O)=C(O)[C@@]2(O)C(=O)C3=C(O)c4c(O)cccc4[C@@](C)(O)[C@H]3C[C@@H]12` was tested, and the “activity, negative = cell killing” value was -5.05% [at 21.2 µM]. `Clc1cccc(N2CCNCC2)c1` was tested, and the “activity, negative = cell killing” value was -16%. For `CC(C)(N)Cc1ccc(Cl)cc1`, the “activity, negative = cell killing” value was -14.6%. `O=C(O)c1ccc2[nH]cc(CCCCN3CC=C(c4ccccc4)CC3)c2c1` was tested, and the “activity, negative = cell killing” value was -14%. For `COc1ccc(Cc2nccc3cc(OC)c(OC)cc23)cc1OC`, the Potency was 10 µM (active). In the case of `CCC(COC(=O)c1cc(OC)c(OC)c(OC)c1)(c1ccccc1)N(C)C` (centres undefined), the “activity, negative = cell killing” value is reported as -19.9%. With `NN=C(N)N` the “activity, negative = cell killing” value was -11.3%. `NCC(CC(=O)O)c1ccc(Cl)cc1` (centres undefined) was tested, and the “activity, negative = cell killing” value was -3.56%. For `CC[N+]1(C)CCCC(OC(=O)C(O)(c2ccccc2)c2ccccc2)C1` (centres undefined), the “activity, negative = cell killing” value was -22.8%. For `CC(C)CC(N(C)C)C1(c2ccc(Cl)cc2)CCC1` (centres undefined), the “activity, negative = cell killing” value was -12.7%.
